Screening data: PubChem BioAssay, National Center for Advancing Translational Sciences (NCATS)
Only a selection was taken, and hits are over-represented in it overall.
HBB splice mod – modulators of hemoglobin beta chain splicing. Potency, µM (highest dose often 46.1 µM), usual class: activators. HBB splicing reporter cell assay, activation; EGFP reporter with mutant IVS2-654 intron; response scale: normalised to 500 nM splice-correcting PNA. AID 925. 0.06% of 65,000 active
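Compounds were applied for 2 days to HeLa EGFP-654 cells, 500/well in Optimem with 2% FCS. The reporter's EGFP is disrupted by mis-splicing of beta-globin intron IVS2-654. Readout: summed well GFP fluorescence from 488 nm laser scanning; reference was 500 nM antisense […] 654 PNA.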
Hsp90 Hop PPI – changes Hsp90-Hop TPR2A binding signal, up or down. Potency, µM (titrated, usually from 57 µM). 0.44% of 71,000 active. AlphaScreen TPR2A-His6 binding biotin-Hsp90 C-terminal peptide; active = well fitted curve in either direction with a large enough effect; inconclusive = small, poorly fitted or top-dose-only effect, or another doubt
GFP derepression – epigenetic GFP locus derepression in mouse cells; AID 597; 0.09% of 68,000 active; mouse C127i GFP locus derepression, cytometry, 30 h; Potency, µM (doses to about 46.1 µM)
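Locus derepression in mouse mammary C127i cells whose integrated CMV-GFP reporter is normally silent; GFP expression after 30 h compound treatment was quantified by counting fluorescent cells.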
IkB sig inh – IkB pathway inhibition in ABC-DLBCL cells; ABC-DLBCL IkBa-CBG/CBR dual luciferase ratio, 4 h; response scale: scaled: untreated 0%, proteasome inhibitor 100%; AID 445; Potency, µM (top dose mostly 57.1 µM); 0.04% of 110,000 active; active = well fitted curve in the direction sought with a large enough effect in the signal ratio, not every such curve was filed as active; inconclusive = small, poorly fitted or top-dose-only effect, or a change in a side signal; the % refers to the signal ratio;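 note: the direction sought is a rising ratio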
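In this assay, an IκBα–CBG68 fusion accumulates when IKK-driven degradation is blocked; native CBR normalizes for cell number. OCI-Ly3 cells were treated 4 h with compound and doxycycline, then green and red light read after Chroma-Glo addition.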
UbGFP stabilizer – inhibits proteasome, raising ubiquitin-GFP reporter fluorescence; Ubiquitin-GFP reporter cells, proteasome inhibition, GFP fluorescence; response scale: untreated = 0%, 10 µM MG-132 = 100%; 67,000 tested, under 10 active; Potency, µM (titrated, usually from 45.9 µM), most hits filed as activators; active = well fitted activation curve with a large enough effect, not every such curve was filed as active; inconclusive = small, poorly fitted or top-dose-only effect, or another doubt; inactive = no such curve, though single readings can be large or run the other way
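U2OS Ub(G76V)-GFP reporter; O/N plating, 0.5% FBS; cpd 46 uM–2.9 nM, 4 h, 37 °C; GFP+ cell count, 488/515 nm; norm. to basal vs 10 uM MG-132; CRC fit.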
Each line names hits and unclear results; the compound was inactive in the other large screens; ! = not confirmed by another sample. Unless noted, calls come from the whole dose curve; as a rule, active = well fitted curve in the direction sought with a large enough effect; inconclusive = small, poorly fitted or top-dose-only effect, or another doubt; inactive = no such curve, though single readings can be large; an effect the other way counts as inactive or inconclusive.

Cc1cccc(NC(=O)c2sc3nc4c(cc3c2N)CCCCCC4)c1C	IkB sig inh 2.5µM (no result: HBB splice mod, Hsp90 Hop PPI, GFP derepression, UbGFP stabilizer)
C[N+](C)(C)CC(=O)N/N=C\c1ccncc1	none
C=C(C)C(=O)OC	none (no result: GFP derepression, UbGFP stabilizer)
COc1ncc2nc(CCc3ccccc3)c(=O)n(-c3ccccc3)c2n1	none
O=C(O)CCCNc1cc(N2CCC3(CC2)OCCO3)c2noc3c2c1C(=O)c1ccccc1-3	Hsp90 Hop PPI 3.2µM, IkB sig inh inconclusive
CCN(CC)c1cccc(OC2=NS(=O)(=O)c3ccccc32)c1	GFP derepression 3.2µM
CC(=NCCCn1ccnc1)C1=C(O)c2ccccc2C1=O	HBB splice mod inconclusive, Hsp90 Hop PPI 13µM
COc1cc2c3c(c1)/C(=C1/SC(NC(C)=O)=NC1=O)C(=O)N3C(C)(C)C=C2C	Hsp90 Hop PPI 25µM
C=C1C[C@@]23C[C@]1(O)CC[C@@H]2[C@]12C=C[C@@H](O)[C@@](C)(C(=O)O1)[C@@H]2[C@@H]3C(=O)O	none (no result: HBB splice mod)
CCN1C(=O)c2cccc3c(NC(=O)C4CCCCC4)ccc1c23	none (no result: UbGFP stabilizer)
CCN1C(=O)c2cccc3c(NC(=O)c4ccc5c(c4)OCCO5)ccc1c23	GFP derepression 13µM
O=S1(=O)CCN(Cc2ccccn2)CC1	none
O=C1C=C(N2CCN(c3ccccn3)CC2)C(=O)c2c(O)ccc(O)c21	Hsp90 Hop PPI inconclusive, IkB sig inh 5µM
CC(C)=CCC/C(C)=C/CO/N=C1/C[C@@H](O)[C@@H](O)[C@@H]2[C@@H]3C(=O)N(C4CCCCC4)C(=O)[C@H]3CC[C@H]12	none (no result: Hsp90 Hop PPI, GFP derepression, IkB sig inh, UbGFP stabilizer)
CN(C)c1ncc2nc(CCc3ccccc3)c(=O)n(-c3ccccc3)c2n1	Hsp90 Hop PPI 20µM
CCN(CC)c1ccc2cc(-c3nnc(-c4ccncc4)o3)c(=O)oc2c1	GFP derepression 2µM (no result: HBB splice mod, Hsp90 Hop PPI, IkB sig inh, UbGFP stabilizer)
CCCCCCCCCCCCCCCCCCNC(=O)OC[C@@H](COP(=O)([O-])OCC[n+]1ccsc1)OC	none
O=C1C=CC2=C3c4cc(O)c(O)cc4C[C@@]3(O)COC2=C1O	Hsp90 Hop PPI inconclusive (no result: HBB splice mod)
Cc1cc(N)c2ccccc2[n+]1CCCCCCCCCC[n+]1c(C)cc(N)c2ccccc21	Hsp90 Hop PPI inconclusive
CN(C)c1ncc2nc(-c3ccc(Cl)cc3)c(=O)n(C3CC3)c2n1	GFP derepression inconclusive
Cc1cnc(CNc2ncnc3ccc(-c4ccoc4)cc23)cn1	none
C#C[C@@]1(O)CC[C@H]2[C@H]3CCC4=Cc5oncc5C[C@]4(C)[C@@H]3CC[C@@]21C	none
COc1ccc(CNC(=O)C(C#N)c2nc3ccccc3nc2N2CCCC2)cc1 (configuration not stated)	HBB splice mod 13µM, GFP derepression inconclusive, UbGFP stabilizer inconclusive
O=C(/C=C\c1ccc(O)c(O)c1)OCCc1ccccc1	Hsp90 Hop PPI inconclusive
COc1ccc2c(c1OC)C(=O)N(c1cccc(C)c1)C2=O	none
O=C(O)C1Nc2c(O)cccc2C2C=CCC12 (configuration not stated)	Hsp90 Hop PPI 25µM, IkB sig inh inconclusive
O=C(OC1CCCCC1)c1ccc2c(c1)C1C=CCC1C(C(=O)O)N2 (configuration not stated)	Hsp90 Hop PPI inconclusive
Cc1cccc(N2C(=O)c3cccc4c(N(C)CCO)ccc(c34)C2=O)c1	HBB splice mod 20µM
CN(C)c1ncc2nc(-c3ccccc3)c(=O)n(C3CC3)c2n1	Hsp90 Hop PPI 20µM
C[C@@]1(C(=O)O)CCC[C@@H]1C(=O)O	none
COC(=O)Cn1cc(C(=O)OC)c2ccccc21	none
C=CCN1CCc2c(cc(O)c(O)c2Br)[C@H](c2ccccc2)C1	Hsp90 Hop PPI 10µM
COc1ccc(N2C(=O)c3ccc(NC(C)=O)cc3C2=O)cc1	none (no result: HBB splice mod)
O=C(O)c1cn[nH]c1-n1cnnn1	Hsp90 Hop PPI 25µM
CC[C@]1(O)C[C@H]2CN(CCc3c([nH]c4ccccc34)[C@](C(=O)OC)(c3cc4c(cc3OC)N(C)[C@@H]3[C@](O)(C(=O)OC)[C@H](OC(C)=O)[C@]5(CC)C=CCN6CC[C@]43[C@@H]65)C2)C1	IkB sig inh 0.79µM
COc1ccccc1OC1=NS(=O)(=O)c2ccccc21	none (no result: HBB splice mod)
Cc1c(=O)n(OCc2ccccc2F)c2ccccc2[n+]1[O-]	HBB splice mod 20µM, GFP derepression 13µM
Nc1cc2c(nc3c4ccccc4c(N)cc3[n+]2-c2cccc3ccccc23)c2ccccc12 (tested in a mixture with another compound)	Hsp90 Hop PPI 2.5µM
COC(=O)C/C=C\[C@@H](C)[C@@H](/C=N\OCC[C@@H]1C=C[C@H](OC(C)=O)[C@H](COC(C)=O)O1)OC	none (no result: Hsp90 Hop PPI, GFP derepression, IkB sig inh, UbGFP stabilizer)
C[N+](C)(C)CC(=O)N/N=C\c1c(O)ccc2ccccc12	Hsp90 Hop PPI 3.2µM
O=C1C(Cl)=C(Nc2ccc(S(=O)(=O)Nc3ccccn3)cc2)C(=O)c2ccccc21	IkB sig inh 6.3µM
CCN(CC)CCNc1ccnc2cc(Cl)ccc12	none
